A number with no mark means an inactive call. Results filed as inconclusive are left out. Entries that show only a call come without a potency. Active and inactive are the calls of the source. Unless noted, calls follow the shape of the dose curve; as a rule, active = well fitted curve in the direction sought with a large enough effect in the repeat runs; inconclusive = weak or mixed curves; inactive = no such curve, though single readings can be large; an effect the other way counts as inactive or inconclusive.
Tests used:
[1] = qHTS assay for small molecules that induce genotoxicity in human embryonic kidney cells expressing luciferase-tagged ATAD5 (AID 651632); also: nearly all actives have a fitted effect of over 15% in size
Method in brief: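 Genotoxicity read-out via ATAD5-luciferase: HEK293T cells, 16 hr compound incubation at 37C, Amplite detection.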

[2] = qHTS assay for small molecule agonists of the p53 signaling pathway - cell viability (AID 651633; calls by dose curve;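 also: p53RE-bla HCT reporter cells with a stable beta-lactamase p53 reporter; series mostly up to about 83 µM; nearly all actives have a fitted effect of over 30% in size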)
Method in brief: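 Viability counter-read: CellTiter-Glo luminescence (30 min, room temperature) in the same p53RE-bla plates. These plates had been exposed to compounds for 16 h at 37 C.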

[3] = qHTS assay for small molecules that induce genotoxicity in human embryonic kidney cells expressing luciferase-tagged ATAD5 - cell viability (AID 651634; calls by dose curve; also: nearly all actives have a fitted effect of over 25% in size)
Method in brief: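 Live-cell protease activity (CellTiter-Fluor, fluorescence) indicates viability. HEK293T cells with luciferase-tagged ATAD5; 15.5 hr compound treatment at 37C.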

[4] = qHTS assay for small molecule disruptors of the mitochondrial membrane potential - cell viability (AID 720634; calls by dose curve;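 also: human HepG2 liver cancer cells; series mostly up to about 83 µM; nearly all actives have a fitted effect of over 20% in size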)
Method in brief: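 Human hepatoma HepG2 cells were treated for 1 hr with test chemicals, then given m-MPI dye and CellTiter-Glo. Cell viability reflects luminescence proportional to cellular ATP.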

[5] = qHTS assay for small molecule disruptors of the mitochondrial membrane potential (AID 720635)
Method in brief: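 Mitochondrial membrane potential tracked with Mito-MPS dye, red aggregates (ex 540/em 590 nm) against green monomers (ex 490/em 535 nm). Compound treatment 1 hr at 37C, dye 30 min in HepG2.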

[6] = qHTS assay to test for compound auto fluorescence at 590 nm (red) in HepG2 cells (AID 720674)
Method in brief: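 Red autofluorescence (Ex/Em 540/590 nm, Rose Bengal sodium equivalents) was measured in HepG2 cells, 2,000 per well in MEM plus 10% FBS, plated overnight at 37 C. Readings were taken 1 hr after adding 23 nL compound or DMSO, at 37 C and 5% CO2.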

[7] = qHTS assay to test for compound auto fluorescence at 535 nm (green) in HepG2 cells (AID 720675)
[8] = qHTS assay to test for compound auto fluorescence at 460 nm (blue) in HEK293 cells (AID 720678); also: potency is read from the fitted curve at half-maximal effect
Method in brief: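 Triamterene serves as the blue fluorophore standard. Compound signal at 405/460 nm is read in HEK293 wells (2,000 cells, 10% dialyzed FBS) after overnight treatment at 37C.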

[9] = qHTS assay to test for compound auto fluorescence at 590 nm (red) in HEK293 cells (AID 720679)
Method in brief: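 We plated HEK293 cells in 10% dialyzed FBS medium, let them adhere for 4-5 hr, then added 23 nL compound. Overnight at 37C and 5% CO2 preceded fluorescence measurement at 540/590nm.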

[10] = qHTS assay to test for compound auto fluorescence at 535 nm (green) in HEK293 cells (AID 720680)
[11] = qHTS assay to test for compound auto fluorescence at 460 nm (blue) in HEK293 cell free culture (AID 720681); also: potency is read from the fitted curve at half-maximal effect
Method in brief: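 Blue fluorescence (Ex 405/Em 460 nm, triamterene-equivalent) was read immediately after pin transfer of compound or DMSO into medium (DMEM, 10% FBS) without cells.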

[12] = qHTS assay to test for compound auto fluorescence at 535 nm (green) in HEK293 cell free culture (AID 720682)
Method in brief: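 DMEM + 10% FBS, cell-free; cpd or DMSO pinned in; Ex485/Em535 read; output as fluorescein-equivalent signal.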

[13] = qHTS assay to test for compound auto fluorescence at 590 nm (red) in HEK293 cell free culture (AID 720683)
Method in brief: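 Red-channel autofluorescence of compounds in culture medium (DMEM, 10% FBS), no cells, measured at 540/590 nm. Rose Bengal sodium is the reference fluorophore for equivalence.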

[14] = qHTS assay to test for compound auto fluorescence at 590 nm (red) in HepG2 cell free culture (AID 720684)
Method in brief: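 Steps: dispense MEM/10% FBS medium, no cells; pin compound or DMSO vehicle; read red channel, Ex/Em 540/590 nm. Output given as Rose Bengal sodium equivalents.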

[15] = qHTS assay to test for compound auto fluorescence at 460 nm (blue) in HepG2 cell free culture (AID 720685)
Method in brief: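 Compound (23 nL) or DMSO pinned into cell-free MEM with 10% FBS; blue fluorescence read at 405/460 nm excitation/emission, expressed as auto-fluorescence equivalency to triamterene.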

[16] = qHTS assay to test for compound auto fluorescence at 535 nm (green) in HepG2 cell free culture (AID 720686)
[17] = qHTS assay to test for compound auto fluorescence at 460 nm (blue) in HepG2 cells (AID 720687)
Method in brief: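 Blue-channel autofluorescence (Ex/Em 405/460 nm, triamterene-equivalent) was measured after 1 hr compound exposure at 37 C, 5% CO2. Cells were HepG2, plated overnight at 37 C in MEM plus 10% FBS.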

[18] = target: Glucocorticoid receptor (Homo sapiens) (UniProt P04150); assay: qHTS assay to identify small molecule agonists of the glucocorticoid receptor (GR) signaling pathway (AID 720691; active = well fitted activation curve with a large enough effect in the signal ratio in the repeat runs, not every such curve was filed as active; the % refers to the signal ratio)
Chain of Glucocorticoid receptor (Homo sapiens) (P04150 whole entry, looked up): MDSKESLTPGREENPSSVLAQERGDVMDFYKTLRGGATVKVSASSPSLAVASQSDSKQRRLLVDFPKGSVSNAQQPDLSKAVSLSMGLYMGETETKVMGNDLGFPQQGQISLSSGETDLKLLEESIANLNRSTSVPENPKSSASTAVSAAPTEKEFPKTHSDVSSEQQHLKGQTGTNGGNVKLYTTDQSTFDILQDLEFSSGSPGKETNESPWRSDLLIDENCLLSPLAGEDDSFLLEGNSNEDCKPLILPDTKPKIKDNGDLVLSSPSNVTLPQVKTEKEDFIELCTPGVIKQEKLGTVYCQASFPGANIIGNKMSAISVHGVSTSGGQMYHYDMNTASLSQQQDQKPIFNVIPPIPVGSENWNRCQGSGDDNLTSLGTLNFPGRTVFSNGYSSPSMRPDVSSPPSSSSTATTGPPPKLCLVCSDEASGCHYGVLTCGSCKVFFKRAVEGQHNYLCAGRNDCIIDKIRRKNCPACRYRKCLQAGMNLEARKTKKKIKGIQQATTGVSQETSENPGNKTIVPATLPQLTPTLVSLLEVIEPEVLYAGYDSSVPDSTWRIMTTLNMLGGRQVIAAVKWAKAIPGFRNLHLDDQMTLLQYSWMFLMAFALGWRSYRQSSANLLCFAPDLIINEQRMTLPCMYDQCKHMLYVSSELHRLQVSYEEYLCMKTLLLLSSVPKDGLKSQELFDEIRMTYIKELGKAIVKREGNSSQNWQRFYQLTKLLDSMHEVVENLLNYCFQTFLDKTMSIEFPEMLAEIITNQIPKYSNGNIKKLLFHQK
Method in brief: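 Beta-lactamase reporter activity, read as fluorescence intensity, was measured in GR-bla HeLa cells exposed to compounds for 18 h at 37 C and then loaded with LiveBLAzer B/G FRET substrate for 2 h at room temperature.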

[19] = target: Glucocorticoid receptor (Homo sapiens) (UniProt P04150); assay: qHTS assay to identify small molecule antagonists of the glucocorticoid receptor (GR) signaling pathway (AID 720692; active = well fitted inhibition curve with a large enough effect in the signal ratio in the repeat runs, not every such curve was filed as active; the % refers to the signal ratio)
Method in brief: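 Fluorescence from cleaved LiveBLAzer B/G FRET substrate reports GRE-driven beta-lactamase in HeLa cells; compounds are tested against 5 nM dexamethasone (final) over 18 h at 37 C, substrate incubation 2 h at room temperature.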
Tags tell the direction and shape of the fitted curve or compound fluorescence and quenching.

SMILES	Potency [1]	Potency [2]	Potency [3]	Potency [4]	Potency [5]	outcome [6]	outcome [7]	Potency [8]	outcome [9]	outcome [10]	Potency [11]	outcome [12]	outcome [13]	outcome [14]	outcome [15]	outcome [16]	outcome [17]	Potency [18]	Potency [19]
CCCc1ccc(OC)cc1	inactive	inactive	inactive	inactive	inactive	inactive	inactive	inactive	inactive	inactive	inactive	inactive	inactive	inactive	inactive	inactive	inactive	inactive	inactive
O=C(Nc1ccccc1)c1cc([N+](=O)[O-])ccc1Cl	inactive	inactive	inactive	–	–	inactive	inactive	inactive	inactive	inactive	inactive	inactive	inactive	inactive	inactive	inactive	inactive	–	–
C=CC(=O)NC(C)(C)C	inactive	inactive	inactive	inactive	–	inactive	inactive	inactive	inactive	inactive	inactive	inactive	–	inactive	inactive	inactive	inactive	inactive	inactive
C=Cc1ccc(C=C)cc1	inactive	inactive	inactive	inactive	–	inactive	inactive	inactive	inactive	inactive	inactive	inactive	inactive	inactive	inactive	inactive	inactive	inactive	inactive
CC(Cc1ccccc1)(NC(=O)CN)c1ccccc1 (stereo not given)	inactive	inactive	inactive	inactive	–	inactive	inactive	inactive	inactive	inactive	inactive	inactive	inactive	inactive	inactive	inactive	inactive	inactive	–
Cc1c(-c2cccnc2)c2ccccc2n1CCCCC(=O)O	inactive	inactive	inactive	inactive	–	inactive	inactive	inactive	inactive	inactive	inactive	inactive	–	inactive	inactive	inactive	inactive	–	–
C=CC(C)CCC=C(C)C (stereo not given)	inactive	inactive	inactive	inactive	–	inactive	inactive	inactive	–	inactive	inactive	inactive	inactive	inactive	–	inactive	inactive	inactive	inactive
Clc1nc2ccccc2nc1Cl	inactive	inactive	inactive	inactive	–	inactive	inactive	inactive	–	inactive	inactive	inactive	inactive	inactive	inactive	inactive	inactive	inactive	inactive
CCCN(C1CCN(C(=O)C2CCNCC2)CC1)[C@@H]1CCc2ccc(OC)cc2C1	inactive	inactive	inactive	inactive	–	inactive	inactive	inactive	inactive	inactive	inactive	inactive	–	inactive	inactive	inactive	inactive	inactive	inactive
O=Cc1ccc(Cl)c([N+](=O)[O-])c1	inactive	inactive	inactive	–	–	inactive	inactive	inactive	inactive	inactive	inactive	inactive	inactive	inactive	–	inactive	inactive	–	–
N#C[C@@H]1CC(F)(F)CN1C(=O)CNC1CC2CCC(C1)N2c1ncccn1 (stereo not given in full)	inactive	inactive	inactive	inactive	–	inactive	inactive	inactive	–	inactive	inactive	inactive	inactive	inactive	–	inactive	inactive	inactive	inactive
COC(=O)c1cc(Cl)ccc1[N+](=O)[O-]	inactive	inactive	inactive	inactive	inactive	inactive	inactive	inactive	inactive	inactive	inactive	inactive	inactive	inactive	–	inactive	inactive	inactive	inactive
CC[C@H](NC(C)C)[C@H](O)c1ccc(O)c2[nH]c(=O)ccc12	inactive	inactive	inactive	inactive	inactive	inactive	inactive	11.2 µM [fluorescent] (active)	–	inactive	14.1 µM (active)	inactive	inactive	–	–	inactive	inactive	inactive	inactive
CC1=C(C)C(=O)C(CCCCC#CCCCC#CCO)=C(C)C1=O	inactive	inactive	inactive	inactive	–	inactive	inactive	inactive	inactive	inactive	inactive	inactive	inactive	–	inactive	inactive	inactive	inactive	inactive
CC1(C)CC(O)CC(C)(C)N1[O]	inactive	inactive	inactive	–	–	inactive	inactive	inactive	inactive	inactive	inactive	inactive	inactive	–	–	inactive	inactive	–	–

From PubChem BioAssay (Tox21)
